Bioassay records from PubChem.
Rows were chosen to be rich in hits. Some 2.2% of all compounds tested hit in one or more screens of this group.
TWEAK-Fn14 inh – inhibitors of TWEAK-Fn14 signaling, primary screen, luciferase reporter cells, uHTS; actives 2% (n = 360,000); TWEAK-stimulated Fn14 reporter cells, luciferase luminescence, 8 h; AID 1159606, 2016; inhibition, % at 10 µM; in the data active = inhibition above about 50%
TROY signal inh – inhibitors of TROY-driven NF-kB signaling, primary screen, Q293 LMP1-TROYcd cells, NF-kB luciferase, uHTS. Q293 LMP1-TROYcd NF-kB luciferase reporter, 4 h. inhibition, % at 10 µM. actives 0.98% (n = 360,000);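 active = compounds whose plate-normalised and pattern-corrected inhibition of the luciferase reporter signal at the single screening dose is 50% or more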
LGR2 antag – inhibitors of bursicon-induced LGR2 CRE-luciferase signal, primary screen, cell-based, HEK293, CRE-luciferase reporter, bursicon stimulation; Drosophila bursicon receptor LGR2 (rickets); bursicon-stimulated, 4 h; inhibition, % at 9.99 µM; actives 0.35% (n = 380,000);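 active = drop in luminescence signal, shown as inhibition above about 50% in the replicate tests, limit read from the data, passing the limit was not always enough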;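 note: agonist challenge used bursicon conditioned medium at about half maximal strength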
HSP90 refold inh – HSP90 inhibitors, primary screen, cell lysate, luminescence. Heat shock protein HSP 90 (rabbit reticulocyte lysate; luciferase refolding). Rabbit reticulocyte lysate, luciferase refolding luminescence, 3 h. inhibition, % at 5.6 µM. actives 0.91% (n = 290,000);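 active = inhibition above the screen-wide mean plus 3 SD, computed separately per campaign, cut at about 16% in these data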;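 note: inhibitors lower the luminescence because luciferase stays unfolded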
Numbers stand for hits; - = inactive; . = no result shown.

SMILES	TWEAK-Fn14 inh	TROY signal inh	LGR2 antag	HSP90 refold inh
CCN(C(=O)COC(=O)Cc1cccc2ccccc12)C1CCS(=O)(=O)C1 (stereo not drawn)	-	-	-	.
CCNC(=O)C[C@@H]1CC[C@H]2[C@@H](COc3ccc(NC(=O)c4ccc(F)cc4)cc3C(=O)N2C)O1	.	.	-	.
CC1(C(=O)Nc2ccc3c(c2)OCCO3)CCN1C(=O)C1(c2ccc(Cl)cc2)CCC1 (stereo not drawn)	-	-	-	.
O=C(O)c1cccc(NC2=C(n3nnc4ccccc43)C(=O)c3ccccc3C2=O)c1	-	-	-	-
CCOC(=O)Cc1csc(NC(=O)c2ccc(Br)s2)n1	.	.	.	16
O=C(Nc1nnc(-c2ccccc2)s1)c1ccc(Cl)c(S(=O)(=O)N2CCOCC2)c1	.	.	.	-
COCCn1c(C)cc(C2=NNC(=NC3CC3)SC2)c1C	102	86	94	70
COc1cccc(-c2ccc3ncnc(NCc4cccc(C)c4)c3c2)c1	63	50	-	.
CCCc1nnc(NC(=O)CNc2ccc(F)cc2)s1	81	.	.	-
Cc1cc(Br)cn2c(Cc3cccc(Cl)c3)c(-c3ccco3)nc12	68	-	-	.
Cc1c(OC(C)C(=O)O)ccc2c3c(c(=O)oc12)CCCC3 (stereo not drawn)	56	-	-	-
CO[C@@H]1CN(C)C(=O)c2cc(NC(=O)C3CC3)ccc2OC[C@H](C)N(C(C)=O)C[C@@H]1C	.	.	-	.
C[C@@H]1CN([C@H](C)CO)C(=O)c2cc(NC(=O)c3ccccc3)ccc2O[C@@H](C)CCCCO[C@@H]1CN(C)C(=O)Nc1cccc2ccccc12	.	.	-	.
COc1ccc(-n2nc3cc(C)c(NC(=O)C(C)C)cc3n2)cc1	.	.	.	-
C[C@@H]1CN([C@H](C)CO)C(=O)c2cc(NC(=O)NC3CCCCC3)ccc2O[C@@H](C)CCCCO[C@@H]1CN(C)CC1CCCCC1	.	.	-	.
COc1ccc(-c2csc(N3C(=N)SCC3=O)n2)cc1	65	-	.	-
Nc1c(C(=O)NCc2ccco2)c2nc3ccccc3nc2n1CCc1ccccc1F	-	54	.	-
COc1cc(/C=C2\SC(=O)N(Cc3ccc(Cl)cc3)C2=O)cc([N+](=O)[O-])c1O	56	55	-	-
Cc1ccc(C(=O)Nc2ccc(N3CCN(S(C)(=O)=O)CC3)cc2)cc1C	-	-	-	-
COCCCNc1ncnc2ccc(C)cc12	-	55	.	-
CCOC(=O)c1cc2c(=O)n3ccccc3nc2n(C(C)C)c1=NC(=O)c1c(-c2c(F)cccc2Cl)noc1C	57	-	-	-
CCCOc1ccc(C(=O)c2ccccc2C(=O)OC2CCOC2=O)cc1OCCC (stereo not drawn)	-	-	-	.
Cc1cccc(-c2ccc3[nH]c4c(c3c2)CCN2C[C@@H]([C@H](C)OC(=O)Nc3ccccc3C)[C@@H](N(C)C(=O)Nc3ccccc3C)C[C@@H]42)c1	88	-	-	.
C[C@H](CO)N1C[C@H](C)[C@H](CN(C)Cc2ccncc2)OCCCC[C@H](C)Oc2ccc(NC(=O)Nc3ccc4c(c3)OCO4)cc2C1=O	.	.	-	.
C[C@H]1CN([C@@H](C)CO)C(=O)c2cc(C#Cc3ccncc3)cnc2O[C@H]1CN(C)CC1CCCC1	.	.	-	.
SMILES	TWEAK-Fn14 inh	TROY signal inh	LGR2 antag	HSP90 refold inh
Cc1cc(S(=O)(=O)N2CCOCC2)ccc1OCC(=O)Nc1ccc(F)cc1	-	-	-	-
Clc1ccc(OCc2cc(-c3ccccc3)no2)c(Cl)c1	62	-	.	-
CO[C@H]1CN(C)C(=O)c2ccc(NC(=O)C3CCCC3)cc2OC[C@H](C)N(S(C)(=O)=O)C[C@H]1C	.	.	-	.
CN(NS(=O)(=O)c1ccc(Br)cc1)c1nc(C(F)(F)F)nc2ccccc12	-	58.3	-	-
COc1cccc(-c2cnc(C(O)c3ccccc3)[nH]2)c1 (stereo not drawn)	63.3	56.7	.	.
O=C1N/C(=C\c2ccccc2)c2ccccc21	-	-	.	-
COc1cccc2oc3ccc(C#CC4(N)CCCCC4)cc3c(=O)c12	-	-	-	-
CC(=O)N(C)c1ccc(OCC(O)Cn2c3ccc(Cl)cc3c3cc(Cl)ccc32)cc1 (stereo not drawn)	-	63	.	-
C=CC[C@@H](CC(=O)N(CCO)Cc1ccccc1)C(=O)N[C@H](COC(=O)[C@@H](CC=C)Cc1ccc(F)cc1)c1ccccc1	-	-	-	.
Cc1nc(C)c(C(=O)Nc2ccccc2)s1	-	-	-	-
COc1cccc(NC(=O)N2CC3(C2)[C@@H](c2ccccc2)[C@@H](CO)N3C(=O)C2CC2)c1	.	.	-	.
O=C(c1ccc(Br)cc1)C(CN1CCOCC1)c1ccccc1 (stereo not drawn)	58	-	-	-
COc1cc(C(=O)Nc2nc3ccc(C)cc3s2)ccc1OCc1c(C)noc1C	50	-	.	-
COc1ccc(NC(=O)N(C)C[C@H]2Oc3c(NC(=O)c4cnccn4)cccc3C(=O)N([C@H](C)CO)C[C@@H]2C)cc1	.	.	-	.
COc1ccc(-c2csc(NC3OC(=O)c4c3ccc(OC)c4OC)n2)cc1OC (stereo not drawn)	67	-	.	-
O=c1[nH]c(Nc2nc3ccccc3o2)nc2c1CCCC2	97.9	75.5	-	-
c1cnc2nc(-c3ccc4c(c3)OCO4)cn2c1	-	-	-	-
CC12CCC(=O)C=C1CCC1C2C(=O)CC2(C)C1CC[C@]2(O)C(=O)CO (stereo partly drawn)	77.8	-	-	-
NC1=C(Br)C(=O)c2ncccc2C1=O	102.8	68.2	101.0	.
C[C@@H]1CN([C@H](C)CO)C(=O)c2ccccc2-c2ccccc2CO[C@@H]1CN(C)C(=O)CCN(C)C	.	.	-	.
O=C(CC1CC1)Nc1ccc2c(c1)[C@@H]1C[C@@H](CC(=O)N3CCc4ccccc4C3)O[C@@H](CO)[C@@H]1O2	.	.	-	.
CC(C)(C)[S@](=O)N1Cc2cc(C(=O)NCCc3ccncc3)nc(-c3cccc(-c4ccncc4)c3)c2[C@@H]1CCO	.	.	-	.
CCOC(=O)c1sc(NC(=O)c2ccc(S(=O)(=O)N3CCCCC3)cc2)nc1-c1ccccc1	71	-	-	-
Cc1ccc(C(=O)COC(=O)C2CCC2)cc1	-	-	.	-
FC(F)(F)c1cccc(-c2nc3nc(Cl)c(Cl)nc3[nH]2)c1	64	-	-	-
SMILES	TWEAK-Fn14 inh	TROY signal inh	LGR2 antag	HSP90 refold inh
O=C(c1cccnc1)N1CC2(C1)[C@@H](c1ccccc1)[C@@H](CO)N2C(=O)c1cccnc1	.	.	-	.
CN(C)CCCN=Cc1c(-c2ccccc2)[nH]n(-c2nc3ccccc3s2)c1=O	62	-	.	-
COc1ccc(NC(=O)c2c(Nc3ccccc3)sc(C(=O)c3ccc(F)cc3)c2N)cc1	52	-	.	-
NC(=O)c1ccc(-c2noc(-c3cccc(Cl)c3)n2)cc1	-	-	-	.
CC(=O)N1[C@H](CO)[C@H](c2ccc(C3=CCCC3)cc2)[C@@H]1CNC(=O)CC1CC1	.	.	-	.
CCC(=O)N1CC2(C1)[C@H](c1ccc(-c3ccccc3)cc1)[C@H](CO)N2S(C)(=O)=O	.	.	-	.
Cc1ccnc(SCC(=O)N2CCN(c3ccccc3)CC2)n1	-	-	.	-
